In the antibiotic and cytotoxicity screens of Wong et al. (2023):
In all, about 39,000 compounds went through this assay and about 500 (1.3%) were called active. The sample as a whole holds a higher share of actives than the screen did.

The compounds below were run on S. aureus RN4220 (assay: growth inhibition call (relative growth <= 0.2)). Settings: 50 µM.

SMILES | growth inhibition call
Cc1ccccc1-c1cc(N2CCN(C)CC2)ncc1N(C)C(=O)C(C)(C)c1cc(C(F)(F)F)cc(C(F)(F)F)c1 | active
Cc1ccc(S(=O)(=O)N(C)C[C@H]2Oc3ccc(NC(=O)Nc4cccc5ccccc45)cc3C(=O)N([C@@H](C)CO)C[C@H]2C)cc1 | inactive
CCC(=O)Nc1ccc(Cl)cc1 | inactive
FC(F)(F)c1ccc(CSc2c[nH]c3ccccc23)cc1 | active
C[C@H](CO)N1C[C@H](C)[C@H](CN(C)S(=O)(=O)c2cn(C)cn2)Oc2c(NS(=O)(=O)c3ccc(F)cc3)cccc2C1=O | inactive
CC(=O)Oc1cc(-c2coc3cc(OC(C)=O)c(OC(C)=O)c(OC(C)=O)c3c2=O)cc(OC(C)=O)c1OC(C)=O | inactive
COc1cccc(CNC(=O)c2cc3c(c(-c4cccc(-c5ccncc5)c4)n2)[C@@H](CCO)N([S@](=O)C(C)(C)C)C3)c1 | inactive
C[C@@H]1CN([C@H](C)CO)S(=O)(=O)c2ccc(C#CC3(O)CCCC3)cc2O[C@H]1CN(C)C(=O)Cc1cccnc1 | inactive
COC(=O)c1c(CC[C@@H](CO)NC(=O)N[C@@H](Cc2ccccc2)Cn2cc(C3(O)CCCCC3)nn2)oc(C(C)=O)c1C(=O)OC | inactive
CC(OC1OCCN(C(C)c2nc(=O)[nH][nH]2)C1c1ccc(F)cc1)c1cc(C(F)(F)F)cc(C(F)(F)F)c1 (configuration not stated) | inactive
CC(O)C1C(=O)N2C(C(=O)[O-])=C(SC3Cn4cnc[n+]4C3)C(C)C12 (configuration not stated) | inactive
CCCNC(=O)N1C[C@H](O)COC[C@H]2O[C@@H](CC(=O)N3CCOCC3)CC[C@@H]21 | inactive
C[C@@H]1CN([C@@H](C)CO)C(=O)c2cc(NC(=O)Nc3ccc(C(F)(F)F)cc3)ccc2O[C@@H](C)CCCCO[C@H]1CN(C)Cc1ccc(C(=O)O)cc1 | inactive
C[C@H]1CN([C@@H](C)CO)C(=O)c2cc(NC(=O)NC3CCCCC3)ccc2O[C@H]1CN(C)C(=O)Nc1cccc2ccccc12 | inactive
COc1ccc(NC(=O)N(C)C[C@H]2Oc3ccc(NS(=O)(=O)c4c(C)noc4C)cc3CC(=O)N([C@@H](C)CO)C[C@@H]2C)cc1 | inactive
C[C@H]1CN([C@@H](C)CO)C(=O)c2c(c3ccccc3n2C)-c2ccccc2CO[C@@H]1CN(C)Cc1ccc(C(=O)O)cc1 | inactive
O=C(C[C@@H]1CC[C@H]2[C@@H](COC[C@H](O)CN2C(=O)Nc2cccc(Cl)c2)O1)NCCCN1CCOCC1 | active
CN1CC2(CCN(C(=O)[C@H]3CCC(=O)N3)CC2)COc2ccccc2S1(=O)=O | inactive
Cc1noc(C)c1S(=O)(=O)N(C)C[C@H]1OCCCC[C@@H](C)Oc2ccc(NS(C)(=O)=O)cc2C(=O)N([C@@H](C)CO)C[C@H]1C | inactive
Cc1noc(C)c1NC(=O)Nc1cccc2c1O[C@H](CN(C)C(=O)Nc1ccc(C(F)(F)F)cc1)[C@H](C)CN([C@H](C)CO)C2=O | inactive
O=C([O-])CCC(=O)OCC(NC(=O)C(Cl)Cl)C(O)c1ccc([N+](=O)[O-])cc1.[Na+] (configuration not stated) | inactive
COc1ccc(S(=O)(=O)N(C)C[C@@H]2Oc3cc(C4=CCCC4)ccc3S(=O)(=O)N([C@@H](C)CO)C[C@@H]2C)cc1 | inactive
C[C@@H]1CCCCO[C@H](CN(C)C)[C@H](C)CN([C@@H](C)CO)C(=O)c2cc(NC(=O)CCCN(C)C)ccc2O1 | inactive
COc1cccc(NC(=O)N[C@@H]2CC[C@@H](CC(=O)N3CCN(C)CC3)O[C@@H]2CO)c1 | inactive

SMILES | growth inhibition call
C[C@@H]1CN([C@H](C)CO)C(=O)c2cc(NC(=O)NC3CCCCC3)ccc2O[C@@H]1CN(C)Cc1ccc(Cl)c(Cl)c1 | inactive
COCCCOc1cc(C[C@@H](C[C@H](N)[C@@H](O)C[C@H](C(=O)NCC(C)(C)C(N)=O)C(C)C)C(C)C)ccc1OC | inactive
C[C@H]1CN([C@@H](C)CO)C(=O)Cc2cc(NC(=O)CCN3CCOCC3)ccc2O[C@@H]1CN(C)C(=O)Nc1ccccc1 | inactive
CCCC#Cc1ccc2c(c1)O[C@H](CN(C)Cc1ccc3c(c1)OCO3)[C@H](C)CN([C@@H](C)CO)S2(=O)=O | inactive
COc1ccc(NC(=O)N(C)C[C@@H]2OCCCC[C@H](C)Oc3ccc(NC(=O)c4ccncc4)cc3C(=O)N([C@H](C)CO)C[C@@H]2C)cc1 | inactive
CC(C)NC(=O)N(C)C[C@H]1Oc2c(NS(=O)(=O)c3cn(C)cn3)cccc2C(=O)N([C@H](C)CO)C[C@@H]1C | inactive
COc1ccc2c3c([nH]c2c1)[C@@H](CO)N(C[C@]13CCN(CC1)Cc1ccc(cc1)F)C(=O)Nc1ccc(cc1)F | active
C[C@@H](NS(=O)(=O)c1cccc(F)c1)C(=O)O | inactive
COCC#Cc1ccc([C@H]2[C@H]3CN(C(=O)c4ccncc4)CC(=O)N3[C@H]2CO)cc1 | inactive
O=C(Nc1ccc(Cl)cc1)Nc1ccc(Cl)c(Cl)c1 | active
CN(C)[C@@H]1C(=O)[C@@H](C(N)=O)C(=O)[C@@]2(O)C(=O)[C@H]3C(=O)c4c(O)ccc(Cl)c4[C@@H](O)[C@H]3C[C@@H]12 | active
COc1cc(C2c3cc4c(cc3C(OC3OC5COC(C)OC5C(O)C3O)C3COC(=O)C23)OCO4)cc(OC)c1O (configuration not stated) | inactive
C=CC[C@@H](CC(=O)N(CCO)Cc1ccccc1)C(=O)NCCOC(=O)[C@@H](CC=C)CC(=O)OC(C)(C)C | inactive
CO[C@H]1/C=C\O[C@@]2(C)Oc3c(C)c(O)c4c(O)c(c(/C=N/N=C/N5CCCCC5)c(O)c4c3C2=O)NC(=O)/C(C)=C\C=C/[C@H](C)[C@H](O)[C@@H](C)[C@@H](O)[C@@H](C)[C@H](OC(C)=O)[C@@H]1C | active
CO[C@@H]1CN(C)C(=O)c2ccc(NS(=O)(=O)CC(F)(F)F)cc2OC[C@H](C)N(Cc2nccs2)C[C@H]1C | inactive
COc1cccc2c1C(=O)c1c(O)c3c(c(O)c1C2=O)C[C@](O)(C(=O)CO)C[C@H]3O[C@H]1C[C@@H](N)[C@@H](O)[C@@H](C)O1 | active
O=C(C[C@H]1CC[C@H]2[C@@H](COC[C@@H](O)CN2C(=O)c2ccncc2)O1)NC1CCC1 | inactive
Cc1noc(C)c1NC(=O)Nc1ccc2c(c1)C(=O)N([C@H](C)CO)C[C@@H](C)[C@@H](CN(C)C(=O)Nc1ccc(C(F)(F)F)cc1)O2 | inactive
C[C@@H](O[C@H]1OCCN(Cc2n[nH]nc2CN(C)C)[C@H]1c1ccc(F)cc1)c1cc(C(F)(F)F)cc(C(F)(F)F)c1 | active
O=C(O)c1ccc2ccccc2c1 | inactive
CC(C)[C@H]1CC[C@@H](C)C[C@@H]1NC(=O)c1cccc2ccccc12 | inactive
CCOC(=O)[C@H]1CN(C(C)(C)C)C(=O)C1=O | inactive
CNC[C@@H]1OCCCC[C@H](C)Oc2ccc(NC(=O)Nc3ccc(C(F)(F)F)cc3)cc2C(=O)N([C@H](C)CO)C[C@@H]1C | inactive
